This passage reports growth results from PubChem BioAssay (NCI).

Compounds without any hit were thinned out: in the full panel of roughly 83,000, 20% have a hit.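 96-well plates, one dose, 48 hours. Percent growth reported; active if below 10.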 A number with no mark means an inactive call. Calls of active or inactive are those of the source.

What all share (assay): NCI-60 one-dose screen, 48 h (100 = growth as untreated, 0 = no growth, -100 = all killed)
Holding throughout (conditions): 10 µM unless noted

Assay [1] deals with DU-145 prostate.
In assay [2] the test system is K-562 leukemia.
The subject of assay [3] is MALME-3M melanoma.
Assay [4] concerns MDA-MB-231 breast.
The test system of assay [5] is RXF 393 renal.
The subject of assay [6] is SF-268 CNS.
In assay [7] the test system is SF-295 CNS.
Assay [8] relates to SF-539 CNS.
Assay [9] deals with UACC-257 melanoma.
Assay [10] concerns M14 melanoma.
For assay [11], the system named is HCT-15 colon.
Assay [12] concerns HT29 colon.
Assay [13] deals with SNB-75 CNS.
Assay [14] relates to SNB-19 CNS.
Assay [15] concerns U251 CNS.
Assay [16] concerns PC-3 prostate.
Assay [17] has as its system SK-MEL-5 melanoma.
Assay [18] deals with UACC-62 melanoma.
The test system of assay [19] is LOX IMVI melanoma.
For assay [20], the system named is SK-MEL-28 melanoma.

For `COc1cc(C2CC(c3cccc(Nc4ccnc5cc(Cl)ccc45)c3)=NN2c2ccc(Cl)cc2)cc(OC)c1OC` (stereo not given), the growth is 75.1% in assay [1]; 11.2% in assay [2]; 44.5% in [3]; 67% in assay [4]; 62.1% in [5]; 51.9% in assay [6]. Moreover, the growth was 3.25% (active) in assay [7]; 43.3% in assay [8]; 57.1% in [9]; 25.4% in [10]; 54.2% in [11]; 76% in assay [12]. Besides, the growth is 62.4% in assay [13]; 85.9% in assay [14]; 75.2% in assay [15]; 51% in assay [16]; 34.2% in [17]; 9.05% (active) in [18]. Moreover, the growth in assay [19] was 43.5%; in assay [20], 51.4%.

For `Clc1cn2cc(-c3ccc(Cl)c(Cl)c3Cl)nc2s1`, the growth was 117% in assay [1]; 92.6% in [2]; 101% in [3]; 98.5% in [4]; 99.8% in assay [5]; 103% in assay [6]. Further, the growth was -71.5% (active) in assay [7]; 105% in [8]; 112% in assay [9]; 95.3% in assay [10]; 93.9% in assay [11]; 112% in assay [12]. Moreover, the growth in assay [13] is 91.4%; in assay [14], 99.8%; in assay [15] it was 102%; in [16], 99.9%; in assay [18], 96.3%; in assay [19], 99.3%.

`CC(=O)OC1Oc2cc(C)c(C)cc2-c2oc(=O)c(-c3ccc(F)cc3)cc21` (stereo not given): the growth was 75.8% in [1]; 6.83% (active) in assay [2]; 65.3% in assay [3]; 77.7% in [4]; -1.93% (active) in assay [5]; 55.5% in assay [6]. Moreover, the growth was 80.5% in assay [7]; 72.7% in assay [8]; 96% in assay [9]; 38.5% in assay [10]; 46.6% in assay [11]; 16.1% in [12]. In addition, the growth was 77.9% in assay [13]; 90.5% in assay [14]; 53.5% in assay [15]; 60.2% in assay [16]; 55.2% in assay [17]; 49.8% in [18]. Moreover, the results for the growth in assay [19] and in assay [20] were 60.2% and 64.2%, respectively.

On to `Clc1ccc(Nc2ncnc3c2sc2ncccc23)cc1`, for which the growth is 20.2% in assay [1]; 46.6% in assay [2]; 65.6% in [3]; 63.9% in [4]; 32.9% in assay [5]; 23% in assay [6]. Also, the growth is 19.1% in assay [7]; 6.42% (active) in [8]; 41.6% in assay [9]; -21.5% (active) in [10]; 47.3% in assay [11]; 38.1% in assay [12]. The growth was 47.9% in [13]; 26.3% in [14]; 28% in assay [15]; 54.5% in assay [16]; 11.4% in assay [18]; 12.2% in assay [19]. The growth in [20] was 74.9%.

`Cc1ccc2nc(CN(CCN(Cc3nc4ccc(C)cc4[nH]3)Cc3nc4ccc(C)cc4[nH]3)Cc3nc4ccc(C)cc4[nH]3)[nH]c2c1`: the growth in assay [1] is -99.6% (active); in assay [2] it was -25.7% (active); in [3], -70.4% (active); in assay [4] it was -81.7% (active); in assay [5], -92.5% (active); in [6], -85% (active). In addition, the growth in [7] was -86.8% (active); in assay [8], -99.7% (active); in [9] it was -91.8% (active); in [10], -79.4% (active); in [11], -94.3% (active); in assay [12], -98.2% (active). Moreover, the growth in assay [13] is -100% (active); in assay [14], -100% (active); in assay [15], -94.1% (active); in [16], -83.4% (active); in assay [17], -100% (active); in [18], -85.3% (active). In addition, the values for the growth in assay [19] and in [20] were -90.8% (active) and -94.8% (active), respectively.

Regarding `COc1ccc2[nH]c(C(=O)OCc3ccc4c(Br)cc(Br)c(O)c4n3)cc2c1`, the growth in assay [1] is -94.6% (active); in assay [2], 1.4% (active); in [3] it was -79.6% (active); in [4], -73.6% (active); in assay [5], -89.2% (active); in assay [6], -70.8% (active). Further, the growth is 72.3% in [7]; -91.9% (active) in assay [8]; -72.8% (active) in assay [9]; -64.1% (active) in assay [10]; -62.1% (active) in assay [11]; -73.6% (active) in assay [12]. Further, the growth was -75.5% (active) in assay [13]; 43.1% in assay [14]; -28.3% (active) in assay [15]; -64.9% (active) in assay [16]; -79.5% (active) in [18]; -95.4% (active) in [19].

For the compound `COc1cc(/C=C/c2ccc3c(Br)cc(Br)c(O)c3n2)ccc1O`, the growth was 42.2% in [1]; -44.5% (active) in assay [2]; 53.7% in assay [3]; 53% in assay [4]; 1.71% (active) in [5]; 22.8% in assay [6]. Moreover, the growth in assay [7] was 27.4%; in assay [8], 21.5%; in [9] it was 25.1%; in assay [10] it was 27.1%; in assay [11], 27.6%; in assay [12], 36.7%. The growth was 36.5% in assay [13]; 23.4% in [14]; 16.4% in [15]; 12.9% in [16]; 27.5% in [17]; 10% in assay [18]. Also, the growth in assay [19] was 29.5%; in assay [20], 23.3%.

On to `Cc1ccccc1N1C(c2ccccc2)=NNC12C=CC(=O)c1c(O)cccc12` (stereo not given), for which the growth in assay [1] was 94.9%; in assay [2], 63.3%; in assay [3], 75.1%; in [4] it was 73.5%; in assay [5], 115%; in assay [6] it was 76.7%. Also, the growth was 54.5% in assay [7]; 76.2% in [8]; 45.3% in [9]; 75.5% in assay [10]; 29.5% in assay [11]; 91.7% in assay [12]. Moreover, the growth in assay [13] was 81.7%; in assay [14], 60.8%; in assay [15] it was 34.9%; in [16], 46.7%; in [17] it was -26.3% (active); in assay [18], 12%. For the same compound, the values for the growth in assay [19] and in [20] were 7.11% (active) and 102%, respectively.
